{"source": "PubChem BioAssay", "note": "Values joined by “and” are separate entries in the source; they are usually repeats but may differ in a detail not shown here. Identical values can stand only once. Active and inactive are the calls of the source.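 The calls were made as follows, unless noted: active = viability loss from added drug above about 55%, and viability with drug at most 40%, in both replicates (limit read from the data, passing the limit was not always enough); inconclusive = both conditions met in only one replicate; inactive = neither replicate meets both conditions.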"}
{"experiment": "growth inhibitors of H69AR lung tumor, primary screen, human, duplicate replicates (AID 580;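 active = viability at or under a set limit in both replicates, limit being median viability minus 3 SD, cut at about 48% in these data, passing the limit was not always enough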;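 also: 100% = mean luminescence of untreated wells and 0% = no signal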)", "conditions": "H69AR lung tumor cells viability, ATP luminescence, 72 h; at 10 µM; stronger effect = lower value"}
{"smiles": "COc1cccc(C(c2nnnn2CCc2ccccc2)N2CCN(c3ccccc3)CC2)c1OC", "note": "(stereo not given)", "viability": "83.1% (inactive)"}
{"smiles": "CCN(CCO)C1CC(=O)N(c2ccccc2C)C1=O", "note": "(stereo not given)", "viability": "101% (inactive)"}
{"smiles": "CCOC(=O)C1=C(C)Nc2nnnn2C1c1c[nH]c2ccccc12", "note": "(stereo not given)", "viability": "104% (inactive)"}
{"smiles": "Cc1cc(C)c(OCC(=O)Nc2ccc3c(c2)OCO3)cc1C", "viability": "84.5% (inactive)"}
{"smiles": "COc1ccccc1-c1nc(C#N)c(N2CCN(c3ccccc3)CC2)o1", "viability": "89.8% (inactive)"}
{"smiles": "O=C1CCC(=O)N1OCCCOc1ccc(Br)cc1Cl", "viability": "93.5% (inactive)"}
{"smiles": "CCOc1cc(C(=O)NCC2CCCO2)cc(OCC)c1OCC", "note": "(stereo not given)", "viability": "102% (inactive)"}
{"smiles": "COc1ccc2c(c1OC)C(=O)OC2C1c2c(cc3c(c2OC)OCO3)CCN1C", "note": "(stereo not given)", "viability": "73.8% (inactive)"}
{"smiles": "Cc1ccc(-c2nnn(CC(=O)N(CC3CCCO3)C(C(=O)NC(C)(C)C)c3ccc(F)cc3)n2)o1", "note": "(stereo not given)", "viability": "101% (inactive)"}
{"smiles": "O=c1ccc(S(=O)(=O)N2CCC(Cc3ccccc3)CC2)c[nH]1", "viability": "95.3% (inactive)"}
{"smiles": "Cc1[nH]c(=O)[nH]c(=O)c1S(=O)(=O)N1c2ccc(F)cc2CCC1C", "note": "(stereo not given)", "viability": "95.7% (inactive)"}
{"smiles": "NC(=O)c1ccccc1NC(=O)CN1CCOCC1", "viability": "88.1% (inactive)"}
{"smiles": "O=C(Nn1c(C2CC2)nc2ccccc2c1=O)c1ccco1", "viability": "95.4% (inactive)"}
{"smiles": "CCOc1ccc(-c2nnn(CCC(=O)O)n2)cc1OC", "viability": "102% (inactive)"}
{"smiles": "O=C(CCN1C(=O)COc2ccccc21)NCCN1CCN(c2cccc(Cl)c2)CC1", "viability": "83.8% (inactive)"}
{"smiles": "Cc1ccc(-n2nc(-c3cccs3)cc2C(=O)NCC2CCCO2)c(C)c1", "note": "(stereo not given)", "viability": "86.5% (inactive)"}
{"smiles": "Cc1cc(C)cc(OCCCC(=O)O)c1", "viability": "95.3% (inactive)"}
{"smiles": "CCN(C(=O)Cc1c(C(=O)O)[nH]c2ccccc12)c1cc(OC)ccc1OC", "viability": "92.7% (inactive)"}
{"smiles": "C=CCSC1=C(C#N)C(c2ccccc2OCC)CC(=O)N1", "note": "(stereo not given)", "viability": "95.3% (inactive)"}
{"smiles": "COc1ccc(Br)cc1S(=O)(=O)N1CC(C)OC(C)C1", "note": "(stereo not given)", "viability": "91.3% (inactive)"}
{"smiles": "O=C(NCc1ccco1)c1cccn2c(=O)c3sccc3nc12", "viability": "58.4% (inactive)"}
{"smiles": "Cc1cc(NC(=O)C23CCC(C)(c4nc5cc(Cl)c(Cl)cc5nc42)C3(C)C)no1", "note": "(stereo not given)", "viability": "91.6% (inactive)"}
{"smiles": "CC(NC(=O)Nc1ccccc1)C(c1cccs1)N1CCOCC1", "note": "(stereo not given)", "viability": "110% (inactive)"}
{"smiles": "CCS(=O)(=O)Nc1ccc(C(=O)CC2(O)C(=O)Nc3ccccc32)cc1", "note": "(stereo not given)", "viability": "89.5% (inactive)"}
{"smiles": "CCN(CC)C(=O)Cn1c(=O)n(Cc2ccccc2Cl)c2c1c(=O)n(C)c(=O)n2C", "viability": "93.7% (inactive)"}
{"smiles": "CC(C)COc1nc2ccccc2nc1C(C#N)C(=O)NC1CCCCC1", "note": "(stereo not given)", "viability": "84.9% (inactive)"}
{"smiles": "CCOC(=O)c1sc(NC(=O)CNC(=O)Cn2cnc3sc(C)c(C)c3c2=O)nc1C", "viability": "104% (inactive)"}
{"smiles": "CCc1cc(=O)oc2c(CN3CCN(C)CC3)c(O)c(Cl)cc12", "viability": "98.4% (inactive)"}
{"smiles": "CC(=O)N1C(=O)C2(Nc3ccccc3N2)c2ccccc21", "viability": "97.6% (inactive)"}
{"smiles": "COc1ccc(C)cc1S(=O)(=O)N(CC(=O)O)c1ccccc1", "viability": "86.1% (inactive)"}
{"smiles": "COc1ccc(N2C(N)=C(C#N)C(c3cccnc3)C3=C2CC(C)(C)CC3=O)cc1", "note": "(stereo not given)", "viability": "20.6% (active)"}
{"smiles": "COc1ccc(NC(=O)CN2CCN(S(=O)(=O)c3ccc(Cl)cc3)CC2)cc1", "viability": "81.8% (inactive)"}
{"smiles": "O=C(O)c1cccc(S(=O)(=O)N2CCOCC2)c1", "viability": "98.9% (inactive)"}
{"smiles": "CCn1c(C)cc(=S)c2ccccc21", "viability": "91.2% (inactive)"}
{"smiles": "Cn1c(SCC(=O)O)nnc1C1CCCCC1", "viability": "92.7% (inactive)"}
{"smiles": "COc1ccc(OC)c(NC(=O)CCN2CCN(c3ccccc3F)CC2)c1", "viability": "97.8% (inactive)"}
{"smiles": "O=C(CSc1ncnc2c1oc1ccccc12)Nc1ccccc1C(F)(F)F", "viability": "95.8% (inactive)"}
{"smiles": "Cc1ccc(S(=O)(=O)NCCC(=O)OCn2nnc3ccccc3c2=O)cc1", "viability": "95.1% (inactive)"}
{"smiles": "CCOc1ccc2nc(SCC#N)c(C#N)cc2c1", "viability": "100% (inactive)"}
{"smiles": "O=C(Nc1cccnc1)c1ccc2c(c1)OCO2", "viability": "97.7% (inactive)"}
{"experiment": "reversal of MRP1-mediated doxorubicin resistance, pilot screen, H69AR cells, doxorubicin co-treatment (AID 601)", "conditions": "H69AR cells + 2 uM doxorubicin, CellTiter-Glo, 72 h; at 10 µM; stronger effect = higher value"}
{"smiles": "COc1cccc(C(c2nnnn2CCc2ccccc2)N2CCN(c3ccccc3)CC2)c1OC", "note": "(stereo not given)", "differential viability (reversal)": "-7.96% (inactive)"}
{"smiles": "CCN(CCO)C1CC(=O)N(c2ccccc2C)C1=O", "note": "(stereo not given)", "differential viability (reversal)": "24.2% (inactive)"}
{"smiles": "CCOC(=O)C1=C(C)Nc2nnnn2C1c1c[nH]c2ccccc12", "note": "(stereo not given)", "differential viability (reversal)": "7.95% (inactive)"}
{"smiles": "Cc1cc(C)c(OCC(=O)Nc2ccc3c(c2)OCO3)cc1C", "differential viability (reversal)": "-3.51% (inactive)"}
{"smiles": "COc1ccccc1-c1nc(C#N)c(N2CCN(c3ccccc3)CC2)o1", "differential viability (reversal)": "10.2% (inactive)"}
{"smiles": "O=C1CCC(=O)N1OCCCOc1ccc(Br)cc1Cl", "differential viability (reversal)": "-2.35% (inactive)"}
{"smiles": "CCOc1cc(C(=O)NCC2CCCO2)cc(OCC)c1OCC", "note": "(stereo not given)", "differential viability (reversal)": "10% (inactive)"}
{"smiles": "COc1ccc2c(c1OC)C(=O)OC2C1c2c(cc3c(c2OC)OCO3)CCN1C", "note": "(stereo not given)", "differential viability (reversal)": "-40% (inactive) and -23.1% (inactive)"}
{"smiles": "Cc1ccc(-c2nnn(CC(=O)N(CC3CCCO3)C(C(=O)NC(C)(C)C)c3ccc(F)cc3)n2)o1", "note": "(stereo not given)", "differential viability (reversal)": "3.52% (inactive)"}
{"smiles": "O=c1ccc(S(=O)(=O)N2CCC(Cc3ccccc3)CC2)c[nH]1", "differential viability (reversal)": "8.51% (inactive)"}
{"smiles": "Cc1[nH]c(=O)[nH]c(=O)c1S(=O)(=O)N1c2ccc(F)cc2CCC1C", "note": "(stereo not given)", "differential viability (reversal)": "-3.9% (inactive)"}
{"smiles": "NC(=O)c1ccccc1NC(=O)CN1CCOCC1", "differential viability (reversal)": "6.19% (inactive)"}
{"smiles": "O=C(Nn1c(C2CC2)nc2ccccc2c1=O)c1ccco1", "differential viability (reversal)": "-0.5% (inactive)"}
{"smiles": "CCOc1ccc(-c2nnn(CCC(=O)O)n2)cc1OC", "differential viability (reversal)": "12.1% (inactive)"}
{"smiles": "O=C(CCN1C(=O)COc2ccccc21)NCCN1CCN(c2cccc(Cl)c2)CC1", "differential viability (reversal)": "-11.3% (inactive)"}
{"smiles": "Cc1ccc(-n2nc(-c3cccs3)cc2C(=O)NCC2CCCO2)c(C)c1", "note": "(stereo not given)", "differential viability (reversal)": "-14% (inactive)"}
{"smiles": "Cc1cc(C)cc(OCCCC(=O)O)c1", "differential viability (reversal)": "3.5% (inactive)"}
{"smiles": "CCN(C(=O)Cc1c(C(=O)O)[nH]c2ccccc12)c1cc(OC)ccc1OC", "differential viability (reversal)": "-2.61% (inactive)"}
{"smiles": "C=CCSC1=C(C#N)C(c2ccccc2OCC)CC(=O)N1", "note": "(stereo not given)", "differential viability (reversal)": "3.58% (inactive)"}
{"smiles": "COc1ccc(Br)cc1S(=O)(=O)N1CC(C)OC(C)C1", "note": "(stereo not given)", "differential viability (reversal)": "-4.83% (inactive)"}
{"smiles": "O=C(NCc1ccco1)c1cccn2c(=O)c3sccc3nc12", "differential viability (reversal)": "-24% (inactive)"}
{"smiles": "Cc1cc(NC(=O)C23CCC(C)(c4nc5cc(Cl)c(Cl)cc5nc42)C3(C)C)no1", "note": "(stereo not given)", "differential viability (reversal)": "14.6% (inactive)"}
{"smiles": "CC(NC(=O)Nc1ccccc1)C(c1cccs1)N1CCOCC1", "note": "(stereo not given)", "differential viability (reversal)": "16.3% (inactive)"}
{"smiles": "CCS(=O)(=O)Nc1ccc(C(=O)CC2(O)C(=O)Nc3ccccc32)cc1", "note": "(stereo not given)", "differential viability (reversal)": "-7.81% (inactive)"}
{"smiles": "CCN(CC)C(=O)Cn1c(=O)n(Cc2ccccc2Cl)c2c1c(=O)n(C)c(=O)n2C", "differential viability (reversal)": "4.23% (inactive)"}
{"smiles": "CC(C)COc1nc2ccccc2nc1C(C#N)C(=O)NC1CCCCC1", "note": "(stereo not given)", "differential viability (reversal)": "-20.3% (inactive)"}
{"smiles": "CCOC(=O)c1sc(NC(=O)CNC(=O)Cn2cnc3sc(C)c(C)c3c2=O)nc1C", "differential viability (reversal)": "7.01% (inactive)"}
{"smiles": "CCc1cc(=O)oc2c(CN3CCN(C)CC3)c(O)c(Cl)cc12", "differential viability (reversal)": "6.53% (inactive)"}
{"smiles": "CC(=O)N1C(=O)C2(Nc3ccccc3N2)c2ccccc21", "differential viability (reversal)": "9.47% (inactive)"}
{"smiles": "COc1ccc(C)cc1S(=O)(=O)N(CC(=O)O)c1ccccc1", "differential viability (reversal)": "-11.2% (inactive)"}
{"smiles": "COc1ccc(N2C(N)=C(C#N)C(c3cccnc3)C3=C2CC(C)(C)CC3=O)cc1", "note": "(stereo not given)", "differential viability (reversal)": "-3% (inactive)"}
{"smiles": "COc1ccc(NC(=O)CN2CCN(S(=O)(=O)c3ccc(Cl)cc3)CC2)cc1", "differential viability (reversal)": "-11.3% (inactive)"}
{"smiles": "O=C(O)c1cccc(S(=O)(=O)N2CCOCC2)c1", "differential viability (reversal)": "3.4% (inactive)"}
{"smiles": "CCn1c(C)cc(=S)c2ccccc21", "differential viability (reversal)": "3.92% (inactive)"}
{"smiles": "Cn1c(SCC(=O)O)nnc1C1CCCCC1", "differential viability (reversal)": "-1.2% (inactive)"}
{"smiles": "COc1ccc(OC)c(NC(=O)CCN2CCN(c3ccccc3F)CC2)c1", "differential viability (reversal)": "13.1% (inactive)"}
{"smiles": "O=C(CSc1ncnc2c1oc1ccccc12)Nc1ccccc1C(F)(F)F", "differential viability (reversal)": "8.15% (inactive)"}
{"smiles": "Cc1ccc(S(=O)(=O)NCCC(=O)OCn2nnc3ccccc3c2=O)cc1", "differential viability (reversal)": "-13.1% (inactive)"}
{"smiles": "CCOc1ccc2nc(SCC#N)c(C#N)cc2c1", "differential viability (reversal)": "16.1% (inactive)"}
{"smiles": "O=C(Nc1cccnc1)c1ccc2c(c1)OCO2", "differential viability (reversal)": "13.8% (inactive)"}
